Shown are actives, neighbours in structure and some others; about 2.8% of the full set was active somewhere.
CF NFkB block: blocks PAF-induced NF-kB reporter in cystic fibrosis cells; KKLEB NF-kB-GFP reporter, GFP fluorescence overnight; inhibition, % at 5 µM; hit rate 0.86% among 360,000;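 active = at least 50% inhibition at 5 µM, scaled per plate between neutral and stimulator controls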;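 note: PAF is a Pseudomonas aeruginosa culture filtrate used as stimulus; plate controls were PAF-stimulated DMSO wells for no effect and unstimulated DMSO wells for full effect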
Shn3 3UTR inh: Schnurri-3 reporter inhibition in Clone20 osteoblasts | hit rate 0.52% among 360,000 | inhibition, % at 12.5 µM | AID 588674 | Clone20 osteoblast Shn3 3'UTR firefly luciferase, 24 h;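 active = mean inhibition of at least 75% with every replicate also reaching 75%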;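 note: 0% = median of neutral control wells and 100% = pilot-screen positive control compound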
HIF-2a block: blocks HIF-2a reporter activity; 786-0 RCC cells HIF-2a reporter, luciferase luminescence, overnight; inhibition, % at 18.8 µM; hit rate 0.72% among 360,000; AID 624352;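 active = inhibition of the luminescence signal of 40% or more relative to plate controls, in a single-dose primary screen at 18.75 µM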
KKLEB tox: counter-screen for CF NF-kB inhibitors: cytotoxicity; KKLEB CF airway cells viability, ATPlite luminescence, overnight; active compounds read low; cells stimulated with P. aeruginosa culture filtrate; hit rate 0.36% among 360,000; activity change (cytotoxicity), % at 5 µM; AID 602141;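 active = corrected activity change at or below -50% at 5 µM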
MITF TRPM1 inh: MITF TRPM1 promoter inhibition in SK-MEL-5 cells | SK-MEL-5 TRPM1 promoter luciferase, 24 h | inhibition, % at 12.5 µM | hit rate 0.83% among 330,000 | AID 488899;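 active = mean inhibition across replicates of 60% or more, whatever share of single replicates reaches that level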
Peg3 prom inh: Peg3 promoter activity inhibition; HeLa PEG-Prom luciferase reporter, luminescence, overnight; inhibition, % at 20 µM; hit rate 1.7% among 360,000;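 active = inhibition of at least 50% at 20 µM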
Mdm2 MdmX conf: confirmation of inhibitors of human Mdm2/MdmX interaction, set 2. hit rate 99% among 740. SaOS-2 split-luciferase Mdm2/MdmX complementation, luminescence. inhibition, % at 8 µM. shares compounds with HIF-2a block;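 active = mean inhibition of the luminescence signal across two replicates at or above 26 percent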
HIF-2a inh conf: HIF-2a inhibition, single concentration confirmation; shares compounds with HIF-2a block; inhibition, % at 18.8 µM; hit rate 56% among 1,800; 786-0 RCC cells, HIF-2a luciferase reporter luminescence, overnight;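 active = mean inhibition across four replicates of at least 40 percent at the single tested concentration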
HIF-1a cs: counter-screen for HIF-2a inhibitors: HIF-1a inhibition in MiaPaCa-2 cells; hit rate 72% among 1,800; inhibition, % at 18.8 µM; shares compounds with HIF-2a block; MiaPaCa-2 HIF-1a luciferase reporter, desferoxamine, overnight;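 active = mean inhibition of the reporter signal across four replicates at the single tested dose of 50% or more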
Starred values were filed as active, the others as inactive; ? = inconclusive; . = no result shown.

SMILES | CF NFkB block | Shn3 3UTR inh | HIF-2a block | KKLEB tox | MITF TRPM1 inh | Peg3 prom inh | HIF-2a inh conf | HIF-1a cs | others
CCOc1ccc(C(=O)CSCCC(=O)O)cc1 | 9 | 29 | 78* | 0 | 27 | 5 | 82* | 61*
CCOC(=O)Cc1csc(Nc2ccc(Cl)cc2)n1 | -3 | -31 | 13 | 12 | -11 | -55 | . | .
Cc1ccc(S(=O)(=O)N2CCOCC2)cc1NC(=O)CNC1CCCC1 | 7 | 7 | 15 | -3 | 7 | 16 | . | .
CC(=O)Nc1ccc(NC(=O)CCCSc2nc3ccccc3s2)cc1 | -17 | -36 | 2 | -1 | 14 | -11 | . | .
COc1ccc(-c2cc(-c3ccc(O)cc3)nc(N)c2C#N)cc1 | -10 | 17 | -18 | -7 | 3 | -10 | . | .
OC(c1ccc(F)c(F)c1)c1nc(-c2cccc(F)c2)cs1 (stereo not given) | -18 | -6 | -36 | -7 | . | -10 | . | .
COc1cc(/C=C2/CCC/C(=C\c3cc(O)c(OC)c(Cl)c3)C2=O)cc(Cl)c1O | -54 | 45 | 91* | 2 | 5 | 3 | . | . | Mdm2 MdmX conf=103*
Cc1ccc(C(C)C)c(OCc2ccc(C(=O)N/N=C/c3ccc(C(=O)O)cc3)cc2)c1 | 8 | 8 | 67* | -1 | -4 | -83 | 81* | -13
COc1ccccc1/C=C1\SC(=S)N(CCC(=O)NCCc2ccc(O)cc2)C1=O | 2 | 1 | 11 | -9 | -1 | 40 | . | .
CC(C)c1nc2c(s1)CCc1onc(-c3cccc([N+](=O)[O-])c3)c1-2 | 3 | 4 | 6 | 6 | 0 | 5 | . | .
COc1ccc(OCC(=O)Nc2nccs2)cc1 | 6 | 6 | -14 | -7 | -1 | -3 | . | .
CC(=O)C(=Cc1ccc(Cl)cc1)C(=O)c1ccccc1 | 48 | 72 | 91* | -23 | . | 99* | 92* | 105*
O=C(O)CCSc1nc2ccccc2s1 | 9 | 43 | 89* | -2 | 4 | 47 | 97* | 92*
O=C(CCl)Nc1cccc(S(=O)(=O)N2CCCCCC2)c1 | 0 | -7 | 46* | -41 | 75* | 73* | 3 | 67*
CC(C)(C)c1nc(SCC(=O)Nc2nc3c(s2)CCCC3)c2ccccc2n1 | 26 | 19 | -5 | -42 | 5 | 29 | . | . | Mdm2 MdmX conf=101*
COc1ccc(C=C(C(C)=O)C(=O)c2ccccc2)cc1 | -5 | -10 | -35 | 29 | . | -5 | . | .
O=C(Nc1ccc(N2CCOCC2)c(Cl)c1)c1ccc([N+](=O)[O-])o1 | 74* | 81 | 81* | -21 | ? | 106* | 29 | 77*
COc1ccc(C2=Nn3c(nnc3-c3ccccc3C(F)(F)F)SC2)cc1OC1CCOC1 (stereo not given) | 30 | 4 | 28 | -8 | 5 | 34 | . | .
CCCCn1nnc(NC(=O)c2ccc(-c3ccccc3[N+](=O)[O-])o2)n1 | 4 | -44 | -151 | -10 | -37 | -85 | . | .
Cc1ccc2c(c1)Oc1ccc(NC(=O)CCl)cc1C(=O)N2 | 87* | 19 | 77* | -73* | 91* | 100* | 72* | 103* | Mdm2 MdmX conf=103*
CCN(CC(=O)Nc1ccc2c(c1)OCCO2)C(=O)/C=C/c1ccc([N+](=O)[O-])cc1 | -28 | -3 | -22 | 0 | -8 | -17 | . | .
O=C(c1ccc2[nH]c(=O)c(=O)[nH]c2c1)N1CCc2ccccc21 | 8 | 7 | 17 | -6 | 7 | 12 | . | .
COc1cc(CNCCO)cc(Br)c1OCc1ccccc1Cl | 2 | -11 | -12 | -2 | -8 | 41 | . | .
COc1ccccc1C(C[N+](=O)[O-])c1c(N)n(C)c(=O)n(C)c1=O (stereo not given) | 48 | 22 | 74* | -9 | . | 104* | 56* | -3
CCCc1cnc(N2CCN(C(=O)c3ccc(OC)cc3)CC2)nc1 | 17 | -10 | -11 | -4 | 0 | -11 | . | .
SMILES | CF NFkB block | Shn3 3UTR inh | HIF-2a block | KKLEB tox | MITF TRPM1 inh | Peg3 prom inh | HIF-2a inh conf | HIF-1a cs | others
O=C(CCCCCN1C(=O)c2ccccc2C1=O)Nc1ccccc1 | -6 | 14 | 3 | -3 | 9 | -3 | . | .
Cc1cc(N/N=C/c2ccccc2O)nc(-c2ccccc2O)n1 | -39 | 2 | -32 | 3 | 6 | -81 | . | .
CN1N=C(N)c2cn(C3OC(COP(=O)(O)O)C(O)C3O)c3ncnc1c23 (stereo not given) | 29 | 83 | 23 | -26 | -3 | -48 | . | .
N#Cc1cccc2c1-c1ccccc1/C2=N/NC(N)=S | -167 | 3 | 48* | -8 | 15 | 40 | -9 | 32
CC(=O)C[C@H](O)CC(=O)[C@@H]1OC(=O)CCCCCc2ccccc21 | -10 | 0 | 7 | 4 | -1 | -7 | . | .
O=C(COC(=O)c1cccc(Br)c1)NCc1ccco1 | 14 | 25 | 0 | -7 | -2 | 18 | . | .
COc1cc(OC)cc(-c2nnc(Nc3nc4c(F)cccc4s3)o2)c1 | 7 | 18 | 72* | -1 | 7 | -18 | 85* | -23
COc1cc(OC)cc(-c2cc3nc(C)c(CCC(=O)Nc4nc(C)cs4)c(C)n3n2)c1 | 28 | 52 | 43* | -12 | . | 25 | 55* | 45
O=C(Nc1ccccc1)C1=C(c2ccccc2)S(=O)(=O)CCS1(=O)=O | 85* | 95* | 72* | -83* | 81* | 109* | 45* | 86*
CC1=NOC(=O)/C1=C/c1ccc(O)c(Cl)c1 | -2 | -8 | 27 | 22 | 2 | 13 | . | .
COc1ccc(NC(=O)c2cc(CC(C)C)nc3ccccc23)cc1 | 5 | 31 | 12 | 2 | 3 | 7 | . | . | Mdm2 MdmX conf=98*
COc1ccc(C2c3ccc(O)cc3Oc3ncn(Cc4ccccc4)c(=N)c32)cc1OC (stereo not given) | 8 | -3 | 58* | 0 | 34 | 22 | 9 | 51*
O=C(/C=C/c1ccccc1)NNC(=O)c1cccc(Cl)c1 | -18 | -38 | -4 | -3 | -6 | -14 | . | .
CCOC(=O)C1CCN(C(=O)Nc2ccc3snnc3c2)CC1 | -2 | -5 | 52* | 4 | -2 | 10 | 50* | 12
CC(=O)/C(=C/c1ccccc1)C(=O)Nc1ccccc1C | 26 | 2 | 92* | -12 | 44 | 73* | 88* | 103*
O=C(CCCN1C(=O)/C(=C\c2ccccc2)SC1=S)N1CCOCC1 | 10 | -58 | 22 | -4 | -15 | 19 | . | .
CCN(CC)c1ccc2c(c1)oc(=O)c1c(Cl)cc(=O)oc12 | 8 | 96* | 93* | -34 | 80* | 101* | . | . | Mdm2 MdmX conf=103*

Bioassay records: PubChem, several laboratories
